24 compounds from PubChem BioAssay (EPA / NIEHS) can be followed below.

Inconclusive results are not listed. The source made the active and inactive calls. Rule for the calls: active = hit-call score of the fitted dose curve at least 0.9, where 1 is the maximum; inconclusive = response in the unintended direction; inactive = score below 0.9.

Sequence of Bile acid receptor (Homo sapiens) (Q96RI1 whole entry, looked up, the tested form may be a part): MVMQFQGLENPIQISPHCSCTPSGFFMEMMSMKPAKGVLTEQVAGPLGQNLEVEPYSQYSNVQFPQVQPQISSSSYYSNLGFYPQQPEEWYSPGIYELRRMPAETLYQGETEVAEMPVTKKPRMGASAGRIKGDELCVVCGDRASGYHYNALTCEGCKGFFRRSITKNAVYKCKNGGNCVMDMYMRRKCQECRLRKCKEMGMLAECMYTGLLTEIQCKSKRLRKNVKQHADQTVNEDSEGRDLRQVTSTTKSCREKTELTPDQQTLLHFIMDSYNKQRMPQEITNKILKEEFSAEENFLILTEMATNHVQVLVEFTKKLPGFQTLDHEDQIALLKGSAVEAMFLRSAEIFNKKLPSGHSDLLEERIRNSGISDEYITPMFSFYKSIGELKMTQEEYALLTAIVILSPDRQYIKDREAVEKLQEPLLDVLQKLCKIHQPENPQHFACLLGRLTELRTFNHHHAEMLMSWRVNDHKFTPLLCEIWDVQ

The test deals with Bile acid receptor (Homo sapiens) (UniProt Q96RI1). Put plainly: ATG_FXR_TRANS: Attagene TRANS-FACTORIAL HepG2 Assay for Farnesoid X Receptor (FXR) (AID 2282979).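 Note: hits raise reporter mRNA above DMSO so AC50 marks FXR activation.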 Conditions: HepG2 Attagene TRANS FXR-GAL4 reporter transcription. The method, then:
ATG_TRANS is a cell-based, multiplexed-readout assay that uses HepG2, a human liver cell line, with measurements taken at 24 hours after chemical dosing in a 24-well plate.ATG_FXR_TRANS is one of 30 assay component(s) measured or calculated from the ATG_TRANS assay. It is designed to make measurements of mRNA induction, a form of inducible reporter, as detected with fluorescence intensity signals by Reverse transcription polymerase chain reaction (RT-PCR) and Capillary electrophoresis technology.Data from the assay component ATG_FXR_TRANS was analyzed into 1 assay endpoint. This assay endpoint, ATG_FXR_TRANS, was analyzed in the positive analysis fitting direction relative to DMSO as the negative control and baseline of activity. Using a type of inducible reporter, measures of mRNA for gain-of-signal activity can be used to understand the reporter gene at the transcription factor-level as they relate to the gene NR1H4. Furthermore, this assay endpoint can be referred to as a primary readout, because this assay has produced multiple assay endpoints where this one serves a reporter gene function. To generalize the intended target to other relatable targets, this assay endpoint is annotated to the nuclear receptor intended target family, where the subfamily is non-steroidal.
Human liver HepG2 cells are transiently transfected with multiple reporter transcription units (MRTUs) in 6-well plates using FuGene 6 reagent (Roche; 3 ml FuGene/1 mg DNA). The MRTU constructs are regulated by a cis-regulating element (promoter). […] A major difference between the CIS and TRANS system is that in CIS activities of endogenous TFs are measured, whereas the TRANS assay evaluates changes in activities of exogenous, chimeric NR-Gal4 proteins. […] At the end of 24 hour incubation, total RNA was isolated using TriZol reagent (Invitrogen). The isolated RNA is then reverse-transcribed using oligo(dT) primer and Mo-MLV reverse transcriptase (Invitrogen) with DNAse I (Ambion) treatment for 30 min. The one-tenth of the produced cDNA was amplified by PCR using Taq DNA polymerase (Invitrogen) and two reporter sequence-specific primers. The PCR products were fluorescently labeled by primer extension with 6-arboxyfluorescein (6-FAM) 5'-labeled reporter sequence-specific primer (2 min at 95 C, 20 s at 68 C and 10 min at 72 C) and these products were digested with 5U of HpaI (New England Biolabs) for 2h at 37 C. The fragments were purified using Qiaquick PCR columns (Qiagen), analyzed on an ABI 3130xL genetic analyzer (Applied Biosystems) with peak positions identified by using a set of X-rhodamine (ROX)-labeled MapMarker1000 molecular weight standards (BioVentures). The raw capillary electrophoresis data was processed using Attagraph software (Attagene).
In the case of `Cc1nc(-c2ccc3c(c2)CCN(CCC2CCC(NC(=O)/C=C/c4ccc(F)cc4)CC2)CC3)no1` (centres undefined), the compound was classed as inactive.
To `Nc1nc(N)c2nc(CNc3ccc(C(=O)N[C@@H](CCC(=O)O)C(=O)O)cc3)cnc2n1` belongs “inactive”.
On to `CC1(C)CC(N=C=O)CC(C)(CN=C=O)C1` (centres undefined), for which the result was inactive.
On to `COc1cc(S(=O)(=O)O)c(C)cc1N=Nc1c(O)ccc2cc(S(=O)(=O)O)ccc12`, for which the compound was classed as inactive.
To `O=C(O)CCCCC(=O)O` belongs “inactive”; to `CCOC(=O)C(C)(C)Oc1ccc(Cl)cc1`, “inactive”; to `C=CCOC(=O)c1ccccc1C(=O)OCC=C`, “inactive”.
As for `NC(=O)Cn1c(=O)cc(CCN2CCN(c3nccc4sccc34)CC2)c2ccc(F)cc21`, the result was inactive.
Take `Cc1c(C(=O)O)c(O)cc2c1C(=O)c1c(O)c([C@@H]3O[C@H](CO)[C@@H](O)[C@H](O)[C@H]3O)c(O)c(O)c1C2=O`: the compound was called inactive.
In the case of `Cc1cc(NC(=O)C(=O)O)cc(C)c1Oc1ccc(O)c2c1CCC2`, the compound was classed as inactive.
Consider `CCCCc1ccc2c(n1)[C@@H](c1ccc(OC)cc1C[C@H](C)C(=O)O)[C@H](C(=O)O)[C@H]2c1ccc2c(c1)OCO2`, for which the compound was classed as inactive.
In the case of `CC(CO)OC(C)CO` (centres undefined) (tested in a mixture with another compound), the call was inactive.
To `CN[C@H]1CC[C@@H](c2ccc(Cl)c(Cl)c2)c2ccc(S(N)(=O)=O)cc21` belongs “inactive”; to `CCc1c(C(=O)NN2CCCCC2)nn(-c2ccc(Cl)cc2Cl)c1-c1ccc(Br)cc1`, “inactive”; to `COc1cc(C=O)ccc1O`, “inactive”.
The result for `Cc1cc(=O)[nH]c(=S)[nH]1` reads “inactive”; that for `CN1CCN(Cc2cc(-c3ccc4[nH]c(=O)oc4c3)co2)[C@@H](c2ccc(F)cc2)C1`, “inactive”.
The result for `Nc1ccc(S(=O)(=O)c2ccc(N)cc2)cc1` reads “inactive”; that for `COCCOCCOC`, “inactive”; that for `Cc1ccccc1Cl`, “inactive”.
For `CCCCCCCCCCCC(=O)OC`, the compound was called inactive.
As for `Cc1nc(C)nc(N2C[C@@H](C)N(c3ccnc([C@@H](C)O)n3)[C@@H](C)C2)n1`, the call was inactive.
For `COc1cc(-c2nc(NC(=O)c3cc4cc(C)cc(C)c4n3CC(=O)O)sc2CCC2CCCCC2)c(OC)cc1Cl`, the outcome was inactive.
To `C[Si]1(C)O[Si](C)(C)O[Si](C)(C)O[Si](C)(C)O1` belongs “inactive”.
